Bioassay records (PubChem BioAssay)
An excerpt weighted towards active compounds, which were near 3.6% of everything screened.
CF NFkB block – blocks PAF-induced NF-kB reporter in cystic fibrosis cells; AID 588850; inhibition, % at 5 µM; KKLEB NF-kB-GFP reporter, GFP fluorescence overnight; 360,000 compounds, 0.86% hits;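 active = at least 50% inhibition at 5 µM, scaled per plate between neutral and stimulator controls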;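 also: PAF is a Pseudomonas aeruginosa culture filtrate used as stimulus; plate controls were PAF-stimulated DMSO wells for no effect and unstimulated DMSO wells for full effect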
HSP90 refold inh – HSP90 refolding inhibition in rabbit reticulocyte lysate; luciferase refolding luminescence, 3 h; inhibition, % at 5.6 µM; 290,000 compounds, 0.91% hits; AID 1789;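 active = inhibition above the screen-wide mean plus 3 SD, computed separately per campaign, cut at about 16% in these data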;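 also: 0% = DMSO wells and 100% = 60 µM geldanamycin wells; inhibitors lower the luminescence because luciferase stays unfolded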
LGR2 inh – inhibitors of bursicon-induced Drosophila LGR2 receptor cAMP signaling | 380,000 compounds, 0.35% hits | HEK293 LGR2, CRE-luciferase, bursicon-stimulated, 4 h | AID 720647 | inhibition, % at 9.99 µM;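 active = drop in luminescence signal, shown as inhibition above about 50% in the replicate tests, limit read from the data, passing the limit was not always enough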;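 also: agonist challenge used bursicon conditioned medium at about half maximal strength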
KKLEB cytotox – CF airway cell cytotoxicity counter-screen | KKLEB CF airway cells viability, ATPlite luminescence, overnight; hits give low values; cells stimulated with P. aeruginosa culture filtrate | activity change (cytotoxicity), % at 5 µM | 360,000 compounds, 0.36% hits;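 active = corrected activity change at or below -50% at 5 µM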
Mdm2-MdmX inh – human Mdm2/MdmX binding inhibition; O15151+Q00987; SaOS-2 split-luciferase Mdm2/MdmX complementation, luminescence; inhibition, % at 8 µM; 330,000 compounds, 3% hits; AID 485346;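 active = inhibition of at least 50% at 8 µM in the primary screen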
Target sequence (O15151 whole entry, looked up): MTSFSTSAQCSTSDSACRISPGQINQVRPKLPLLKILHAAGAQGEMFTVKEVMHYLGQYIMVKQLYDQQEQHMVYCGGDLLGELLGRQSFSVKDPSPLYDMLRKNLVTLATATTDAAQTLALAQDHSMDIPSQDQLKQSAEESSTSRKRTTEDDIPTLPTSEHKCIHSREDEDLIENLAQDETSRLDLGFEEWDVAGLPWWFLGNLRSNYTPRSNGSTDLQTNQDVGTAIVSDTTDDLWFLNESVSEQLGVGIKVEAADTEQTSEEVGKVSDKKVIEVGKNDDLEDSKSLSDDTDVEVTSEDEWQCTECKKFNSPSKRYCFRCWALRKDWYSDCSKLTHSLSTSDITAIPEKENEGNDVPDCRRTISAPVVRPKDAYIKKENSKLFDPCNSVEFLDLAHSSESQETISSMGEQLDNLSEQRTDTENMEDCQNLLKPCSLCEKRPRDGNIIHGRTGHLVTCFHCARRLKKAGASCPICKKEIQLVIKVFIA
Target sequence (Q00987 whole entry, looked up): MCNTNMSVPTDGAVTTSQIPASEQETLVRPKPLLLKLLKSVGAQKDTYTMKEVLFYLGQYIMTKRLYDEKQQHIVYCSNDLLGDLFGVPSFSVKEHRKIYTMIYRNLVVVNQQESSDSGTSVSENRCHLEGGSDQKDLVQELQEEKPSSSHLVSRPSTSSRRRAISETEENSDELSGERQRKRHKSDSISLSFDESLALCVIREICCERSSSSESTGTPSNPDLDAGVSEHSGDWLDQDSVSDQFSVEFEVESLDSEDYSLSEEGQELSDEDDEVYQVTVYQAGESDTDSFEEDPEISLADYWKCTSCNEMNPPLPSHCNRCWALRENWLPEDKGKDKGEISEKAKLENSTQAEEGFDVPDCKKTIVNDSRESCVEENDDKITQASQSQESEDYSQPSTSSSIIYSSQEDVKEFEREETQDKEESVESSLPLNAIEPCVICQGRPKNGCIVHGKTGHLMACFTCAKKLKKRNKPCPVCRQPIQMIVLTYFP
Peg3 prom inh-1 – Peg3 promoter activity inhibition. 360,000 compounds, 1.7% hits. inhibition, % at 20 µM. AID 588405. HeLa PEG-Prom luciferase reporter, luminescence, overnight;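 active = inhibition of at least 50% at 20 µM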
Peg3 prom inh-2 – confirmation of Peg3 promoter inhibitors; HeLa PEG-Prom luciferase reporter, luminescence, overnight; shares compounds with Peg3 prom inh-1; inhibition, % at 20 µM; AID 602417; 1,300 compounds, 84% hits;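 active = at 20 µM dose, 40% or more inhibition averaged across four replicates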
* = called active by the depositor; · = not tested or not shown.

SMILES	CF NFkB block	HSP90 refold inh	LGR2 inh	KKLEB cytotox	Mdm2-MdmX inh	Peg3 prom inh-1	Peg3 prom inh-2
O=C1NC(Cc2ccc(O)cc2)c2nc3ccc(F)cc3c(=O)n2-c2cc3ccccc3cc21 (stereo unspecified)	-2.8	·	11.8	-16.7	·	54.1*	60.0*
COc1ccccc1N1CCN(C(=O)C(Sc2ccccc2)c2ccccc2)CC1 (stereo unspecified)	2.5	1.2	·	14.2	38.5	52.4*	40.9*
CN(C)c1ccc(/C=N/NC(=S)NCc2ccco2)cc1	6.8	3.2	·	9.0	-25.4	-66.6	·
CO[C@@H]1CN(C)C(=O)c2cc(NC(=O)c3cnccn3)ccc2OC[C@@H](C)N(CCC(F)(F)F)C[C@H]1C	·	·	-0.4	·	·	·	·
COc1ccc(CN(C)C[C@@H]2Oc3c(NS(C)(=O)=O)cccc3C(=O)N([C@H](C)CO)C[C@H]2C)cc1	·	·	5.7	·	·	·	·
O=C(Nc1ccc(S(=O)(=O)NC2=NCCCCC2)cc1)c1ccc([N+](=O)[O-])s1	39.0	·	16.3	-1.0	28.5	68.7*	76.8*
O=c1c2ccccc2cnn1-c1nc2ccccc2[nH]1	-13.9	92.2*	100.4*	-50.7*	·	107.5*	94.9*
O=C(c1ccco1)N1CCN(C(c2ccccc2Cl)c2nnnn2Cc2cccs2)CC1 (stereo unspecified)	9.4	3.5	·	-6.2	38.1	52.0*	58.0*
O=[N+]([O-])c1ccc(-c2nc(NCc3cccnc3)c3ccccc3n2)cc1	12.1	5.6	-8.6	-11.1	28.5	-50.1	·
COc1ccc(CC(=O)N(Cc2ccccc2)c2ccccc2)cc1S(=O)(=O)N1CCOCC1	-9.4	8.1	8.7	-9.4	42.4	56.3*	47.4*
CCNC(=O)C[C@H]1CC[C@H]2[C@@H](COc3ccc(NC(=O)Cc4ccccc4)cc3C(=O)N2C)O1	·	·	10.5	·	·	·	·
CCCCNC(=O)C1(C)CCN1Cc1cccc2c(OC)cc(C(=O)OCC)cc12 (stereo unspecified)	30.9	·	·	-9.0	·	57.4*	36.9
O=C(CN1CCOCC1)NCC[C@H]1CC[C@@H](NS(=O)(=O)c2ccc(Cl)cc2)[C@@H](CO)O1	·	·	8.9	·	·	·	·
CO[C@@H](CN(C)S(=O)(=O)c1cn(C)cn1)[C@H](C)CN(C(=O)Nc1ccc(F)cc1)[C@@H](C)CO	·	·	-5.1	·	·	·	·
CCOC(=O)c1c(NC(=O)C2C3C=CC(C3)C2C(=O)O)sc2c1CCC(C)C2 (stereo unspecified)	-9.9	0.5	·	3.1	6.6	13.2	·
CC(=O)COc1cc2c(-c3cc4ccccc4o3)cc(=O)oc2cc1C	-193.3	4.0	-0.4	1.8	27.1	56.4*	35.9
O=C(c1ccco1)N1CCN(c2ncnc3c2[nH]c2ccc(Br)cc23)CC1	-42.5	0.2	·	2.6	·	73.3*	84.9*
CCOc1cc(/C=N/Nc2nc(-c3cccc(S(=O)(=O)N4CCCC4)c3)cs2)ccc1O	-16.0	-1.7	32.5	23.3	45.4	51.6*	47.0*
COc1ccccc1NC(=S)NC1CCCCCCCCCCC1	15.9	1.6	24.4	-17.2	49.9	54.8*	91.3*
Cc1cc(Br)ccc1NC(=O)CN1C(=O)C2C3CC(c4ccccc4)C(C3)C2C1=O (stereo unspecified)	-18.8	1.8	20.9	-6.9	4.8	55.6*	62.5*
CCn1cc(C(=O)NCc2ccco2)c(=O)c2cc(S(=O)(=O)N3CC(C)CC(C)C3)ccc21 (stereo unspecified)	-1.2	-1.1	·	6.3	37.4	58.2*	60.8*
COc1cc2c(cc1OC)CN(c1nc(-c3cccnc3)nc3ccccc13)CC2	5.5	-6.9	45.0	8.0	2.1	64.9*	71.0*
COc1cccc2nc3c(C(=O)NCCN(C)C)cccc3cc12	-117.0	·	0.9	0.4	·	98.9*	97.2*
COc1ccc(/C=C2/CCCC(CN(C)C)C2=O)cc1 (stereo unspecified)	-19.5	·	-13.5	2.3	·	97.6*	99.3*
CCc1ccc(Nc2cc(C)nc3ncnn23)cc1	-12.0	-3.4	13.6	2.5	40.7	27.3	·
SMILES	CF NFkB block	HSP90 refold inh	LGR2 inh	KKLEB cytotox	Mdm2-MdmX inh	Peg3 prom inh-1	Peg3 prom inh-2
CCC(=O)N1[C@H](CO)[C@@H](c2ccc(/C=C/c3ccccc3)cc2)C12CN(S(C)(=O)=O)C2	·	·	19.3	·	·	·	·
COc1ccc(CC(N)c2csc(NC(=O)c3ccc(OC)cc3)n2)cc1 (stereo unspecified)	-0.4	·	8.8	-6.9	·	16.4	·
Cc1cc(C)c(CN2CCN(CCCn3cnc(C(=O)Nc4ccc(C)c(C)c4)n3)CC2)c(C)c1	35.4	·	-7.7	-37.3	·	97.9*	96.6*
O=C(NCC[C@H]1CC[C@H](NC(=O)C2CCCCC2)[C@@H](CO)O1)c1cc(Cl)cc(Cl)c1	·	·	15.3	·	·	·	·
CCN1CCc2c(sc(NC(=O)c3ccc(S(=O)(=O)N4CCCCCC4)cc3)c2C(=O)NC)C1	5.3	-4.3	-6.1	5.7	15.7	71.3*	61.9*
Cc1ccc(NC(=O)/C=C/c2cccc(C(F)(F)F)c2)cc1	1.5	0.4	-1.8	-7.9	24.1	-43.9	·
Cc1cc(C)c(NS(=O)(=O)c2ccccc2)c(C)c1	4.3	·	-12.5	-5.1	·	8.6	·
Cc1ccc(S(=O)(=O)Nc2cccc3c2O[C@@H](CN(C)S(C)(=O)=O)[C@@H](C)CN([C@H](C)CO)C3=O)cc1	·	·	15.9	·	·	·	·
C[C@H]1CN([C@@H](C)CO)C(=O)c2cccc(N(C)C)c2O[C@H]1CN(C)C(=O)Nc1ccc2c(c1)OCO2	·	·	-6.6	·	·	·	·
CC1CCCC(C)N1C(=C(Cl)Cl)C(=C1SCCS1)[N+](=O)[O-] (stereo unspecified)	25.5	0.8	-32.7	-27.5	8.3	70.9*	59.0*
CN(C)CC1CCC/C(=C/c2ccc(Cl)cc2)C1=O (stereo unspecified)	-14.5	·	15.2	9.5	·	96.1*	97.8*
Fc1ccc(-c2nc(-c3cccs3)no2)cc1	-7.5	0.3	-86.8	5.8	-24.1	-296.2	·
C[C@@H]1CN([C@H](C)CO)C(=O)Cc2cc(NS(=O)(=O)c3ccc(Cl)cc3)ccc2O[C@H]1CN(C)C(=O)Nc1ccccc1	·	·	17.3	·	·	·	·
CCCn1c(SCC(=O)N2CCCc3ccccc32)nc2c1c(=O)n(C)c(=O)n2C	10.3	-2.9	·	5.0	5.2	13.2	·
COc1ccc(CC(N)c2csc(Nc3cccc(OC)n3)n2)cc1 (stereo unspecified)	-8.6	·	12.9	3.1	·	69.5*	96.5*
COc1cccc2c1C(=N)c1c(O)c3c(c(O)c1C2=O)CC(O)(C(C)=O)CC3OC1CC(N)C(O)C(C)O1 (stereo unspecified)	-271.8	·	·	-6.2	·	98.3*	96.1*
O=[N+]([O-])c1ccc(/C=C/c2ccc3cccc(O)c3n2)cc1	-33.4	0.1	-42.5	-4.0	-109.3	-239.4	·
